Bioassay records deposited in PubChem BioAssay by National Center for Advancing Translational Sciences (NCATS).
PTAP-TSG101 blk – blocks PTAP binding to human TSG101, validation; Q99816; Fluorescence polarization, FITC-PTAP peptide/Tsg101, 20 min; Potency, µM (top dose mostly 115 µM), usual class: inhibitors; 44,000 tested, under 10 active
Target sequence (Q99816 whole entry, looked up): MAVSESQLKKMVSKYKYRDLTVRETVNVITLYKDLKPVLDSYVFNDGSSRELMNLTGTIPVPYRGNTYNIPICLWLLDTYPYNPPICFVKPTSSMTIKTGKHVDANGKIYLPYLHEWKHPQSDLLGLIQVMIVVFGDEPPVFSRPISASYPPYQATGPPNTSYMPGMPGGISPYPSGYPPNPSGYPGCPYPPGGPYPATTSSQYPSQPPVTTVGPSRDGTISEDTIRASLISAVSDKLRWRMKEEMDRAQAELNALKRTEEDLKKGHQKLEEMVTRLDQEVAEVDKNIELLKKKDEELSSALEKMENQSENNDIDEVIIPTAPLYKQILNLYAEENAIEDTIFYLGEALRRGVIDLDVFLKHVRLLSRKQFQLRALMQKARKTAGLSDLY
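Fluorescence polarization binding of Tsg101 binding domain (10 uM final) to FITC-labeled PTAP-motif peptide (50 nM final) in HEPES pH 7.5/NaCl/Tween 20/EDTA/TCEP buffer; 20 min at r.t. Actives by curve class, <25 µM, efficacy <60% inhibition.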
B2AR arrestin ag – ADRB2 beta-arrestin recruitment. HTLA Tango cells, beta-arrestin recruitment, luciferase luminescence, 18 h. P07550. Potency, µM (titrated, usually from 46.1 µM), hits mostly activators. 44,000 tested, under 10 active
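Tango cells expressing recombinant beta2-AR and beta-arrestin were treated with compounds (up to 46 microM titration) in DMEM with 1% FBS for 18 hr at 37 degrees C. Beta-arrestin recruitment drove tTA-dependent luciferase, read by luminescence; curves were fitted and classed.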
GALK inhibitor – inhibits human galactokinase. P51570. recombinant GALK, Kinase-Glo ATP luminescence, 1 h. Potency, µM (top dose mostly 57.5 µM), actives largely listed as inhibitors. 44,000 tested, under 10 active. AID 1347072
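Reactions with and without enzyme served as controls. GALK at 5 nM phosphorylates 100 uM galactose using 35 uM ATP (HEPES pH 8.0, Mg2+) for 1 h at RT, with luminescence read 10 min after adding Kinase-Glo Plus.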
DRV1 agonist – GPR32 (DRV1) agonism, beta-arrestin recruitment | O75388 | CHO-K1 GPR32 beta-arrestin PathHunter luminescence, 90 min; zero percent set by DMSO-only wells | activation, % at 76.9 µM | 2.5% of 48,000 active | AID 1346428;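 active means activation of at least 60% and not above a set upper limit, about 1 call in 100 departs from these limits; inconclusive means activation of 40% to 60%, or above that upper limit; inactive means activation under 40%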
Target sequence (O75388 whole entry, looked up): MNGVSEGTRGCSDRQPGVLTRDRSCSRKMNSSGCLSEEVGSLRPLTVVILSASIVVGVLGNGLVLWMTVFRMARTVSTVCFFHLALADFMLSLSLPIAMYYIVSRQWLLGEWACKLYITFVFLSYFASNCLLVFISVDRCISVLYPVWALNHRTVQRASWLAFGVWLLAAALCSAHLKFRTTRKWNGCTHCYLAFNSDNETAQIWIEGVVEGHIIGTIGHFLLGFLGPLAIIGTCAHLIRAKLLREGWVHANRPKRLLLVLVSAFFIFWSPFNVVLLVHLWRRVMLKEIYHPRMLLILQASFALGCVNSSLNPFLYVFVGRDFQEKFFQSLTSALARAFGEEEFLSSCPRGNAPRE
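CHO-K1 cells stably expressing ProLink-tagged GPR32 and Enzyme Activator-tagged beta-arrestin were seeded at 2,500 cells/well overnight, exposed to compounds for 90 min at 37 °C, then read by beta-Gal complementation chemiluminescence after 1 h detection reagent.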
HTT prom inh – inhibits huntingtin promoter activity; HEK293 HTT promoter firefly luciferase reporter, 24 h; Potency, µM (doses to about 57.5 µM), most hits filed as inhibitors; 0.93% of 48,000 active; AID 1508623; further: nearly all actives have a fitted effect of over 50% in size
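Luminescence was read after Dual-Glo reagent and a 10 min room-temperature incubation. Values were normalized to vehicle (0% activity) and zero RLU (-100% activity). Reporter HEK293 cells had been exposed to compounds (up to 57.5 uM final) for 24 h.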
HTT-AS act – activates huntingtin-antisense promoter activity. HEK293 HTT-AS promoter firefly luciferase reporter, 24 h; response scale: percent change from vehicle, -100% = no light. Potency, µM (series often up to 57.5 µM), usual class: activators. 0.24% of 48,000 active; further: nearly all actives have a fitted effect of over 55% in size
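Luminescence was read after Dual-Glo reagent and a 10 min room-temperature incubation. Values were normalized to vehicle (0% activity) and zero RLU (-100% activity). Reporter HEK293 cells had been exposed to compounds (up to 57.5 uM final) for 24 h.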
A number is an active result; 0 = inactive; ? = inconclusive; - = no result shown; ! = a repeat was not active. A selection: hits, their analogues and other compounds. The true share with any hit is near 3.6%. Unless noted, the call rests on the fitted dose curve; in most records, active means well fitted curve in the direction sought with a large enough effect; inconclusive means small, poorly fitted or top-dose-only effect, or another doubt; inactive means no such curve, though single readings can be large; an effect the other way counts as inactive or inconclusive.

SMILES | PTAP-TSG101 blk | B2AR arrestin ag | GALK inhibitor | DRV1 agonist | HTT prom inh | HTT-AS act
Cc1ccc(OCC(=O)Nc2ccc3[nH]c(=O)sc3c2)cc1 | 0 | 0 | 0 | ? | 0 | 0
O=C(NCC(c1ccccc1)c1ccccc1)c1nn(-c2ccccc2F)nc1CO | 0 | 0 | 0 | 0 | 4µM | 0
Cc1nc2cc(-c3ccccc3)nn2c(C)c1CCC(=O)NCc1cccc(Cl)c1 | 0 | 0 | 0 | 0 | 13µM | 0
Cc1cccc(-n2c(C)cc(C(=O)C(=O)Nc3ccccc3F)c2C)c1C | 0 | 0 | 0 | 0 | 8.91µM | 0
O=S(=O)(NCc1ccc(F)cc1)c1ccc2[nH]c3c(c2c1)CCCC3 | 0 | 0 | 0 | 118 | 0 | 0
Cc1oc(=O)oc1COC(=O)[C@@H]1N2C(=O)[C@@H](NC(=O)[C@H](N)c3ccccc3)[C@H]2SC1(C)C | - | - | - | 0 | 0 | 0
CCC[C@@H](C=O)NC(=O)[C@H](CC(C)C)NC(=O)[C@H](CC(C)C)NC(=O)OCc1ccccc1 | - | - | - | - | ? | 0
CCOc1ccc(S(=O)(=O)NCCc2csc3nc(-c4ccc(F)cc4)nn23)cc1 | 0 | 0 | 0 | 0 | 25µM | 0
Cc1ccc(-n2ncc3c(NCCCn4ccnc4)ncnc32)cc1C | 0 | 0 | 0 | ? | 0 | 0
CC1CCN(S(=O)(=O)c2ccc(C(=O)Nc3nc4ccc(F)cc4s3)cc2)CC1 | 0 | 0 | 0 | 0 | 0 | 0
COc1cc(CN(C(=O)c2cc3ccccc3oc2=O)C2CCS(=O)(=O)C2)cc(OC)c1OC (stereo not given) | 0 | 0 | 0 | 0 | 0 | ?
COc1cccc(NCc2cccn2-c2nnc(N3CCC(C)CC3)s2)c1 | 0 | 0 | 0 | 0 | 10µM | 0
COc1cc(OC)cc(-c2cc3nc(C)c(CCC(=O)NCc4ccc(Cl)cc4)c(C)n3n2)c1 | 0 | 0 | 0 | 0 | 5µM | 0
CC1CCN(S(=O)(=O)c2nnc(NC(=O)c3cccc(F)c3)s2)CC1 | 0 | 0 | 0 | 0 | 0 | 0
CCOc1ccc(NC(=O)NCCCN2CCN(c3ccc(OC)cc3)CC2)cc1 | 0 | 0 | 0 | 0 | 0 | 0
Cn1cc(C2=C(c3c4n(c5ccccc35)CCC(CN)C4)C(=O)NC2=O)c2ccccc21 (stereo not given) | - | - | - | - | ? | 0
Cc1nc2ccccc2c(=O)n1-c1ccc(NC(=O)C(F)(F)F)cc1 | 0 | 0 | 0 | 0 | 0 | 0
CCOC(=O)c1c(C)oc2ccc(N(C(=O)c3ccncc3)S(=O)(=O)c3ccc(F)cc3)cc12 | 0 | 0 | 0 | 0 | ? | 0
C[C@@H]1C(=O)O[C@H]2CC34[C@H]5C[C@@H](C(C)(C)C)C36[C@H](OC(=O)[C@@H]6O)O[C@@]4(C(=O)O5)[C@]21O (stereo not given in full) | - | - | - | - | 0 | 0
COc1ccc(OC(=O)N(CC(=O)O)Cc2ccc(OCCc3nc(-c4ccccc4)oc3C)cc2)cc1 | - | - | - | ? | 0 | 0
Clc1cccc(-n2ncc3c(NCCCn4ccnc4)ncnc32)c1 | 0 | 0 | 0 | ? | 0 | 14µM
C[C@H](O)[C@@H]1C(=O)N2C(C(=O)O)=C(S[C@@H]3CN[C@H](CNS(N)(=O)=O)C3)[C@@H](C)[C@@H]12 | - | - | - | - | 0 | 0
COc1cccc(CN2CCc3nc(Nc4ccc5c(c4)OCCO5)ncc3C2)c1OC | 0 | 0 | 0 | 86 | ? | 0
CNC1[C@H](O)C(O[C@@H]2C(O)C(O[C@H]3O[C@H]([C@@H](C)NC)CC[C@H]3N)[C@@H](N)C[C@H]2N)OC[C@]1(C)O (stereo not given in full) | - | - | - | - | 0 | 0
Cc1noc2ncnc(NCCc3ccccc3)c12 | 0 | 0 | 0 | ? | 14µM | 0
SMILES | PTAP-TSG101 blk | B2AR arrestin ag | GALK inhibitor | DRV1 agonist | HTT prom inh | HTT-AS act
COc1ccc(CNS(=O)(=O)c2cc3c(cc2Cl)N(C(C)=O)CCO3)cc1 | 35.5µM | 0 | 0 | 0 | 0 | 0
Cc1nc2cc(-c3cccc(F)c3)nn2c(C)c1CCC(=O)Nc1ccccc1C(N)=O | 0 | 0 | 0 | 0 | 2.2µM | 0
CCOc1ccc(NC(=O)NCCN2CCN(c3cc(Cl)ccc3C)CC2)cc1 | 0 | 0 | 0 | 73.0 | ? | 0
CCc1ccc(OCC(=O)Nc2ccc(Cl)c(-c3nc4ncccc4o3)c2)cc1 | 0 | 0 | 0 | 117.9 | 0 | ?
Nc1ncnc2c1ncn2Cc1c(F)cccc1Cl | - | - | - | 0 | 0 | 0
CCOC(=O)CC(NC(=O)CCc1c(C)nc2cc(-c3ccccc3)nn2c1C)c1ccc(C)cc1 (stereo not given) | 0 | 0 | 0 | 0 | 2.5µM | 0
Clc1ccc(Nc2nnc(Cc3ccncc3)c3ccccc23)cc1 | - | - | - | 72 | ? | 0
COc1cccc(CNC(=O)C2CCCN(S(=O)(=O)N(C)c3ccc(F)cc3)C2)c1OC (stereo not given) | 0 | 0 | 0 | 0 | 25µM | 0
CCCCn1c(NCc2cc(Cl)ccc2O)nc2ccccc21 | 0 | 0 | 0 | 102 | ? | 0
Cc1ccc(-n2[nH]c(C)c(N=Nc3cccc(-c4cccc(C(=O)O)c4)c3O)c2=O)cc1C | - | - | - | 0 | 0 | 0
Cc1cc(C)cc(-n2c(C)cc(C(=O)C(=O)Nc3ccccc3F)c2C)c1 | 0 | 0 | 0 | 0 | 0 | ?
CC(=O)NCCNC(=O)CCCn1c(=O)[nH]c2ccsc2c1=O | 0 | 0 | 0 | 0 | 0 | 0
CCn1c(C(=O)N(C2CC2)C2CC2)cc2c3c(ncn3C)c(Nc3cc(C)n(C)n3)nc21 | - | - | - | - | 0 | 0
CCOc1ccc(S(=O)(=O)NCCc2csc3nc(-c4ccc(OC)c(OC)c4)nn23)cc1 | 0 | 0 | 0 | 0 | 0 | 0
CCC1CN(C(=O)N2CCC(C(=O)N3CCN(c4cccc(C)c4C)CC3)CC2)c2ccccc2O1 (stereo not given) | 0 | 0 | 0 | 0 | 20µM | 0
Cc1ccccc1C(=O)Nc1cc2c(cc1N1CCCCC1)n(C)c(=O)n2C | 0 | 0 | 0 | ? | - | -
COc1ccc(NC(=O)c2sc3nc4c(cc3c2N)CN(Cc2ccccc2)CC4)cc1 | 0 | 0 | 0 | 0 | 0 | 0
c1cc(N[C@@H]2CCNC2)nc(-c2cnc3ccc(-c4cn[nH]c4)cn23)c1 | - | - | - | - | ? | 0
COc1ccc2[nH]cc(CCNC(=O)Nc3ccccc3)c2c1 | 0 | 0 | 0 | 66.8 | 0 | 0
CCOCCCNc1ncnc2c1cnn2-c1ccc(C)c(C)c1 | 0 | 0 | 0 | 89 | 0 | ?
